Compound activity (PubChem)
Hits are enriched below; roughly 3.7% of the tested compounds scored in any of these assays.
TIM10 inh: growth inhibitors of isogenic TIM10 control yeast, primary screen, counter-screen for tim10-1 yeast inhibitor project, luminescence, uHTS | S. cerevisiae TIM10 strain growth, BacTiter-Glo luminescence, 24 h | inhibition, % at 10 µM | 330,000 tested, 1.4% active | AID 463195, 2010;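 active means inhibition of 40% or more at the single tested concentration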;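 further: wild-type TIM10 isogenic control strain grown at permissive 25 °C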
NALP3 yeast inh: NALP3 inflammasome inhibitors in reconstituted yeast, primary screen, luminescence, uHTS | Yeast reconstituted NLRP3/ASC/caspase-1, beta-gal luminescence, 24 h | AID 2825, 2010 | inhibition, % at 10 µM | 330,000 tested, 0.39% active;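 active means inhibition of 50% or more; inactive means inhibition below 50%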;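 further: plate controls were induced DMSO wells for no effect and uninduced yeast grown without galactose for full effect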
tim10-1 inh: growth inhibitors of tim10-1 mutant yeast, primary screen, luminescence, uHTS | S. cerevisiae tim10-1 ts strain growth, BacTiter-Glo, 24 h | inhibition, % at 20 µM | 330,000 tested, 2.2% active | AID 463190, 2010;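 active means inhibition of at least 40%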;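 further: mutant grown at 25 °C; 0% = DMSO wells with yeast and 100% = wells holding no yeast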
PfHsp90 yeast 2: growth inhibition of PfHsp90-expressing yeast, primary screen, antimalarial PfHsp90 inhibitor project, S. cerevisiae, BacTiter-Glo luminescence, single point, set 2; BacTiter-Glo ATP, 48 h; yeast lacking PDR1 and PDR3 efflux regulators; inhibition, % at 9.4 µM; 310,000 tested, 0.32% active;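 active means every replicate shows inhibition above about 80%, whatever the replicate mean, limit read from the data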;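 further: 0% = DMSO neutral controls and 100% = 20 µM radicicol positive controls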
tim23-1 inh: growth inhibitors of tim23-1 mutant yeast, primary screen, luminescence, uHTS; S. cerevisiae tim23-1 growth, BacTiter-Glo luminescence, 24 h; inhibition, % at 20 µM; 330,000 tested, 1.3% active; AID 463212, 2010;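 active means growth inhibition of the mutant yeast at or above 50%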;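 further: temperature-sensitive mutant grown at 25 °C; plate controls were DMSO-treated mutant yeast for no effect and medium wells lacking yeast for full effect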
tim10-1 confirm: growth inhibitors of tim10-1 mutant yeast, confirmation, single concentration, luminescence, S. cerevisiae | shares compounds with tim10-1 inh | S. cerevisiae tim10-1 ts strain growth, BacTiter-Glo, 24 h | inhibition, % at 20 µM | 7,400 tested, 56% active;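 active means inhibition of yeast growth at or above a set limit in either of two repeat tests at 20 µM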;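 further: tim10-1 mutant grown at permissive 25 °C to find synthetic lethal compounds; 0% = DMSO yeast wells and 100% = medium wells without yeast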
TIM10 conf: growth inhibitors of wild-type TIM10 yeast, confirmation, counter-screen for tim10-1 synthetic lethality project, single concentration, luminescence, S. cerevisiae | shares compounds with TIM10 inh | S. cerevisiae tim10 strain growth, BacTiter-Glo luminescence, 24 h | inhibition, % at 10 µM | 4,600 tested, 63% active | AID 463215, 2010;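 active means inhibition of yeast growth at or above a set limit in either of two replicates at 10 µM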;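 further: this counterscreen used the strain with wild-type TIM10; 0% = yeast with DMSO and 100% = medium wells lacking yeast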
tim23-1 conf: tim23-1 mutant yeast growth inhibitors, confirmation, luminescence, single concentration. shares compounds with tim23-1 inh. S. cerevisiae tim23-1 growth, BacTiter-Glo luminescence, 24 h. inhibition, % at 20 µM. 4,400 tested, 83% active;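 active means inhibition above about 39% in either of two replicate wells at 20 µM, limit read from the data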;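 further: temperature-sensitive tim23-1 mutant grown at 25 °C; 0% = DMSO wells with yeast and 100% = medium wells without yeast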
* marks the source's active call; other numbers are inactive results; · = no result shown.

SMILES	TIM10 inh	NALP3 yeast inh	tim10-1 inh	PfHsp90 yeast 2	tim23-1 inh	tim10-1 confirm	TIM10 conf	tim23-1 conf
CCCCC(C(=O)O)C(C)CC(=O)Nc1nccs1 (stereo unspecified)	-10	-13	-3	15	10	·	·	·
Cc1cccc(Nc2nc(-c3ccc(O)cc3O)cs2)n1	33	23	43*	-73	87*	38*	·	72*
Cc1nc2scc(C)n2c(=O)c1S(=O)(=O)NCc1ccc(F)cc1	-3	0	5	-5	-2	·	·	·
Cc1c(C(=O)NCc2ccc3c(c2)OCO3)oc2ccccc12	41*	19	48*	·	53*	42*	28	55*
CC(=O)Nc1ccc(/C=C(\C#N)C(=O)NC2CCCCC2)cc1	49*	4	46*	7	66*	48*	56*	62*
N/C(=N\OC(=O)c1ccc(Cl)cc1)c1[nH]ncc1Br	43*	-11	66*	19	60*	63*	37*	59*
O=C(NC(=S)NC1CCCc2ccccc21)c1ccco1 (stereo unspecified)	43*	-21	51*	-9	52*	41*	43*	58*
COc1ccc(C2/C=C\CN(Cc3ccncc3)CC(=O)N2Cc2ccc(F)cc2)cc1 (stereo unspecified)	13	-4	30	·	11	·	·	·
O=C(Cc1cccc2ccccc12)Nc1nc(-c2cccc([N+](=O)[O-])c2)cs1	11	8	1	-19	7	·	·	·
Cc1cccc(C(=O)N2CCN(c3ccc(C(F)(F)F)cn3)CC2)c1C	6	34	23	-19	33	·	·	·
O=[N+]([O-])c1cc(-c2nc(-c3ccncc3)no2)cc([N+](=O)[O-])c1	69*	13	76*	29	72*	67*	-17	81*
COc1ccc(OC)c(/C=N/N(C)c2ccccc2)c1	9	7	21	-12	22	·	·	·
CCCOc1ccc(/C=c2\sc3ncnn3c2=O)cc1	19	20	32	23	47	·	·	·
COc1ccccc1C1(CC(=O)Nc2nccs2)CCOC(C(C)C)C1 (stereo unspecified)	9	5	39	·	31	·	·	·
O=Cc1ccc(OCc2cccc(C(F)(F)F)c2)cc1O	14	-1	45*	-26	57*	48*	·	42*
COc1ccc(S(=O)(=O)CC(=O)c2cc3cc(Br)ccc3oc2=O)cc1	30	2	62*	10	72*	50*	·	85*
COc1cc2c(cc1OC)/C(=C/c1ccc(Cl)cc1)C(=O)OC2	2	18	41*	-31	55*	12	·	47*
Clc1cccc(N/N=C(\Cc2nc3ccccc3[nH]2)c2ccccc2)c1	56*	22	40*	0	64*	-12	8	14
CCc1ccc(NSc2ccccc2[N+](=O)[O-])cc1	36	27	54*	-8	52*	43*	·	58*
Cc1ccc(C)c(NC(=O)CN(C)C(=O)c2oc3c(Cl)cccc3c2C)c1	1	11	16	·	22	·	·	·
NC(=NC(=O)c1ccc(OCC(F)(F)F)nc1)c1ccccc1	15	11	15	2	34	·	·	·
O=C(Cc1ccsc1)N1CCc2c([nH]c3ccccc23)C1c1ccccn1 (stereo unspecified)	17	11	23	-17	4	·	·	·
COC(=O)C1=C(C)N(c2cc(C)cc(C)c2)/C(=C/c2ccco2)C1=O	39	-5	55*	0	54*	28	·	50*
CC1CCN(c2cc(N)c(Cl)cc2[N+](=O)[O-])CC1	41*	31	52*	3	72*	37*	-12	65*
CCOC(=O)C1=C(Cc2ccc(C)cc2)C(=O)c2ccccc2C1=O	57*	-14	62*	·	61*	68*	67*	60*
SMILES	TIM10 inh	NALP3 yeast inh	tim10-1 inh	PfHsp90 yeast 2	tim23-1 inh	tim10-1 confirm	TIM10 conf	tim23-1 conf
O=C(C1CCC1)N1CCc2cc(S(=O)(=O)NCC3COc4ccccc4O3)ccc21 (stereo unspecified)	26	9	11	-22	1	·	·	·
O=C(Nc1cccc(Cl)c1N1CCCC1)c1ccc([N+](=O)[O-])o1	40*	12	47*	3	22	41*	27	·
Nc1cc(-c2ccc(OC(F)(F)F)cc2)nn1-c1ccc(Cl)c(Cl)c1	9	1	46*	·	57*	62*	·	61*
CC12CCC(C(=O)N(CSC(=S)N/N=C\c3ccccc3O)C1=O)C2(C)C (stereo unspecified)	44*	33	47*	8	66*	24	38*	57*
N/C(=N\OC(=O)CCC1CCCC1)c1ccc(Cl)cc1	79*	10	61*	·	59*	61*	73*	65*
CCOC(=O)C1CCCN(S(=O)(=O)c2ccc3c(c2)CC(C)N3C(=O)C2CC2)C1 (stereo unspecified)	27	8	27	6	27	·	·	·
COc1cccc(CNC(=O)c2cc3c(C)nc4ccccc4c3o2)c1	-27	11	9	4	12	·	·	·
Cc1cccc(C)c1NC(=O)Cn1c(=O)n(CCC(=O)NCc2ccco2)c(=O)c2sccc21	-4	7	-1	9	1	·	·	·
CCOc1ccccc1NC(=O)c1nc(S(=O)(=O)Cc2ccccc2)ncc1Cl	32	45	59*	-58	78*	41*	·	74*
O=C(NC(=S)Nc1ccccc1Br)C1CCC1	38	20	40*	3	58*	25	·	40*
CCOC(=O)c1cnc(-n2nc(C)cc2C)nc1NC(C)c1ccccc1 (stereo unspecified)	53*	23	44*	·	54*	30	57*	45*
NC(N)=NC1=NC(=O)C(Cc2ccccc2)S1 (stereo unspecified)	-14	-1	-7	-22	1	·	·	·
O=C(COC(=O)c1n[nH]c(=O)c2ccccc12)Nc1cccc(S(=O)(=O)N2CCOCC2)c1	·	·	·	11	·	·	·	·
